Compound activity: PubChem BioAssay, National Center for Advancing Translational Sciences (NCATS)
The list is not random: actives were taken first. Their share in the collection is about 13%.
HCV inhibitor: HCV inhibition; Huh7.5.1 HCVcc-Cre infection, luciferase reporter, 44 h; Potency, µM (highest dose often 41.8 µM), for the others: top-dose activity change, negative = inhibition, hits mostly inhibitors; actives 3.4% (n = 340,000); note: potency is the fitted concentration of half-maximal effect
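Cells seeded at 1,000/well and cultured 4 h, then compounds added followed by HCVcc-Cre virus (~0.5 moi). After 44 h further culture, luciferase substrate was added, plates held 15 min at room temperature, and luminescence read for 15 sec.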
HCMV antiviral: human cytomegalovirus inhibition. AID 1259415. activity change, negative = inhibition, % at 57.5 µM. HFF cells, HCMV-luciferase reporter, 72 h; active compounds read low. actives 4.5% (n = 410,000); in the data active = activity change below about -60%; inconclusive = no clear call, values can overlap the other calls; inactive = above about -39%
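Inhibition of viral replication was scored as loss of reporter luminescence in HFFs infected with HCMV-luciferase (MOI 1 PFU/cell) for 72 h; compounds tested at 2 doses, normalized to buffer and Salinomycin controls.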
Pf growth 96h: P. falciparum growth inhibition at 96 hours. AID 504834. Potency, µM (doses to about 28.7 µM), inactives show at the top dose activity change, negative = inhibition, hits mostly inhibitors. P. falciparum luciferase reporter growth, 96 h. actives 6.9% (n = 320,000); note: potency is the fitted concentration of half-maximal effect
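Readout is luminescence from an integrated firefly luciferase in P. falciparum. Red cells, 2% hematocrit and 0.05% parasitemia final, were cultured with compound through two parasite generations (96 hours) at 37 C, 5% CO2.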
Pf growth 48h: inhibits P. falciparum growth in the first generation, 48 h; actives 5.9% (n = 310,000); AID 504832; Potency, µM (top dose mostly 28.7 µM), inactives show at the highest dose activity change, negative = inhibition, usual class: inhibitors; P. falciparum luciferase growth in erythrocytes, 48 h; note: potency is the fitted concentration of half-maximal effect
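Parasite viability was followed by luminescence of a genomically integrated firefly luciferase. Cultures held 0.1% parasitemia at 2% hematocrit (final), incubated under 5% CO2 at 37 C.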
Numbers without * were called inactive; ? = inconclusive; nt = no result given; [ ] = dose if it differs, or a comment. Unless noted, calls come from the whole dose curve; as a rule, active = well fitted inhibition curve with a large enough effect; inconclusive = small, poorly fitted or top-dose-only effect, or another doubt; inactive = no such curve, though single readings can be large or run the other way. % is set by controls: 0 for no effect and ±100 for the full control effect.

SMILES | HCV inhibitor | HCMV antiviral | Pf growth 96h | Pf growth 48h
Cc1cc(-c2ccc(C)c(S(=O)(=O)N(C)c3ccc(C)c(C)c3)c2)on1 | nt | -39.0 | nt | nt
CN1Cc2c(N3CCOCC3)nc3sc(C(=O)c4ccc(Br)cc4)c(N)c3c2CC1(C)C | -85.7% | -94.7* | 9.28µM* | 4.15µM*
O=c1cccc2c1c1cc[nH]c3ccc(=O)n2c31 | ? | -70.0* | ? | ?
Oc1ccc2ccccc2c1CN1CCN(C/C=C/c2ccccc2)CC1 | -14.2% | -23.7 | 9.28µM* | ?
Cc1ccc(-n2nc(C)c3c(C(=O)NCCc4ccccc4)cc(C)nc32)cc1 | nt | 4.1 | nt | nt
CCC(C(=O)NCc1ccc(OC)c(OC)c1)n1nc(C)c2c(C)n(-c3ccc(C)cc3)nc2c1=O (stereo unspecified) | nt | -73.7* | nt | nt
CCc1cccc(C)c1NC(=O)Cn1ccn(-c2ccc(F)cc2)c(=O)c1=O | nt | 4.9 | nt | nt
COC(=O)C1=C(C)N(Cc2ccccc2C(F)(F)F)C(=NCc2ccc3c(c2)OCO3)NC1c1cccc(Cl)c1 (stereo unspecified) | nt | 2.7 | nt | nt
O=C(CCN1C(=O)c2ccccc2S1(=O)=O)Nc1ccc(C(=O)O)cc1 | 19.9% | 4.8 | 10.4µM* | 35.8%
COc1cccc(NC(=O)N[C@H]2CC[C@@]34CCCN3C(=O)CCC[C@H]4[C@H]2C)c1 | nt | 44.6 | nt | nt
CC1(C)Cc2c(c(N3CCOCC3)nc3snc(NC(=O)c4ccccc4)c23)CO1 | ? | ? | 8.28µM* | nt
Cc1cccn2c(=O)c3cc(C(=O)NC(C)c4ccccc4)c(=N)n(CCCn4ccnc4)c3nc12 (stereo unspecified) | -16.2% | -67.8* | 0.415µM* | 0.415µM*
Cc1cc(C)c2c(c1)c(C)cc1nnc(SCC(=O)c3ccc(F)cc3)n12 | nt | -22.8 | nt | nt
CC(NC(=O)c1ccc(N(C)C)c([N+](=O)[O-])c1)c1ccc(-n2ccnc2)cc1 (stereo unspecified) | nt | 21.5 | ? | -10.8%
COc1ccc(Cl)cc1NC(=O)CN1c2ccccc2S(=O)(=O)c2ccccc21 | nt | 20.2 | nt | nt
OC(CNCc1cccc(Cl)c1)c1ccccc1 (stereo unspecified) | 13.9% | 24.1 | 8.4% | 2.08µM*
CCN1CCN(CCCNC(=O)c2ccc(/C=C3/Sc4ccccc4N(Cc4ccccc4F)C3=O)cc2)CC1 | 11.2µM* | ? | ? | ?
COc1ccccc1N1CCN(CCCn2c(=S)[nH]c3ccccc3c2=O)CC1 | -22.7% | ? | 20.8% | 7.38µM*
Cc1cccc(NC(=O)CSc2nc3c([nH]c4ccccc43)c(=O)n2C)c1 | -13.8% | 33.5 | ? | 19.3%
COc1ccc(N2CCN(C(=O)CN(c3ccccc3)S(C)(=O)=O)CC2)cc1 | 4.6% | 48.8 | 10.4µM* | -16.3%
CCc1nnc(NC(=O)c2ccc(S(=O)(=O)NCC(C)C)cc2)s1 | 3.1% | 28.8 | 1.65µM* | 8.8%
CCc1ccccc1NC(=O)Cn1c(=O)ccc2cc(S(=O)(=O)N3CCC(C)CC3)ccc21 | nt | -4.8 | nt | nt
Cc1cccc(C(c2sc3nc(-c4ccco4)nn3c2O)N2CCN(c3ccccc3F)CC2)c1 (stereo unspecified) | nt | 13.3 | nt | nt
CC(C)(C)NC(=O)C(c1ccccc1F)n1c(=O)c(-c2cc3ccccc3[nH]2)nc2ccccc21 (stereo unspecified) | nt | 30.6 | nt | nt
CC(C)C(C(=O)NC1=NCCS1)c1ccc(Cl)cc1 (stereo unspecified) | ? | 15.7 | ? | 3.7µM*
SMILES | HCV inhibitor | HCMV antiviral | Pf growth 96h | Pf growth 48h
CCN(Cc1ccccc1)C(=O)Cn1cc(S(=O)(=O)Cc2cccc(Cl)c2)c2ccccc21 | nt | 0.0 | nt | nt
CCOC(=O)CN1C(=O)CC(c2ccc([N+](=O)[O-])cc2)C1=O (stereo unspecified) | 1.7% | 39.4 | 7.38µM* | 19.2%
CCOc1ccc(CCN2C(=S)N([C@@H](Cc3ccc(O)cc3)CN3CCC[C@@H]3CN3C(=S)NC[C@@H]3Cc3ccccc3)C[C@@H]2Cc2ccc(O)cc2)cc1 | nt | -38.6 | nt | nt
Cc1ccc2nc3n(c(=O)c2c1)-c1cc2ccccc2cc1C(=O)NC3Cc1ccc(O)cc1 (stereo unspecified) | nt | -92.3* | nt | nt
Cc1ccc(Cl)cc1NCc1nnc2n1CCCCC2 | nt | -25.2 | nt | nt
Cc1cccc(C)c1NC(=O)C1N=Cc2ccccc2N=C1c1cccc(Br)c1 (stereo unspecified) | nt | 35.3 | nt | nt
Cc1ccc2occ(/C=N/NC(=O)c3ccccc3Br)c(=O)c2c1 | 0.6% | nt | 4.65µM* | 22.9%
COc1cccc(CN(Cc2ccco2)C(c2ccc(F)cc2)c2nnnn2C(C)(C)C)c1 (stereo unspecified) | ? | -13.4 | ? | 1.65µM*
Cc1n[nH]c(C)c1S(=O)(=O)N1CCN(c2ccccn2)CC1 | 13.6% | -3.0 | 35.9% | -3.9%
COc1ccc(OC)c(NC(=O)c2nc(S(=O)(=O)Cc3ccc(F)cc3)ncc2Cl)c1 | nt | -97.2* | nt | nt
